# This is a sample that favours compounds with a hit; in the whole collection about 19% have one here.
# TDP1 cell CPT = growth inhibition of DT40 Tdp1-/-;hTDP1 cells with camptothecin (screen for TDP1 inhibitors) | chicken DT40 Tdp1-/-;hTDP1 cells + 20 nM CPT, ATP luminescence, 48 h | Potency, µM (titrated, usually from 46.2 µM), inactives show at the top dose activity change, negative = growth inhibition, usual class: inhibitors | 420,000 tested, 12% active | AID 686979; further: nearly all actives have a fitted effect of over 55% in size
#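 Chicken DT40 Tdp1-/- cells complemented with human TDP1, 400 cells/well, exposed to compounds plus 20 nM camptothecin for at least 48 h at 37 C; viability read as ATP content by CellTiter-Glo luminescence.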
# HT1080-NT tox = kills 2HG-producing HT-1080-NT fibrosarcoma cells; AID 686970; HT-1080-NT fibrosarcoma viability, CellTiter-Glo ATP luminescence, 48 h; 360,000 tested, 1.6% active; Potency, µM (titrated, usually from 46.1 µM), for inactives: at the top dose activity, negative = less viability, usual class: cytotoxic;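 further: NT is the 2HG producing partner of a matched IDH1 knockdown line; 0% = DMSO-treated cells and -100% = media-only wells without cells; nearly all actives have a fitted effect of over 55% in size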
#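 HT-1080-NT fibrosarcoma cells (2HG-overproducing), 750 cells/well in RPMI with 5% FBS, dosed after 2 h and incubated 48 h at 37C. CellTiter-Glo luminescence normalized to DMSO and no-cell wells; concentration-response curves fitted and classed.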
# DT40 TDP1 no CPT = qHTS for Inhibitors of human tyrosyl-DNA phosphodiesterase 1 (TDP1): qHTS in cells in absence of CPT; Potency, µM (top dose mostly 46.2 µM), for inactives: at the highest dose activity change, negative = growth inhibition, usual class: inhibitors; DT40 Tdp1-/- hTDP1 cells, no CPT, ATP luminescence, 48 h; AID 686978, 2013; 420,000 tested, 15% active; further: nearly all actives have a fitted effect of over 55% in size
#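 Chicken DT40 Tdp1-/- cells complemented with human TDP1, screened without camptothecin (DMSO vehicle only), 400 cells/well. Compounds pin-transferred, cells incubated at 37 °C for at least 48 hr. Growth read as ATP-dependent luminescence (CellTiter-Glo, 30 min at RT).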
# KB-3-1 tox = KB-3-1 parental cell cytotoxicity; KB-3-1 viability, CellTiter-Glo ATP luminescence, 72 h; Potency, µM (doses to about 46.1 µM), actives largely listed as cytotoxic; 400,000 tested, 1.4% active; AID 1347075; further: nearly all actives have a fitted effect of over 60% in size
#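 Using CellTiter-Glo luminescence, growth of non-resistant KB-3-1 adenocarcinoma cells is assessed 72 h after pin-tool compound addition at 37 °C. Normalized responses across the concentration series yield fitted curves.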
# KB-V1 MDR tox = KB-V1 MDR subline cytotoxicity; KB-V1 MDR cells viability, CellTiter-Glo, 72 h; Potency, µM (doses to about 46.1 µM), usual class: cytotoxic; 400,000 tested, 3.4% active; further: nearly all actives have a fitted effect of over 60% in size
#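 Following 72 h at 37 degrees C with compound, KB-V1 cell viability was read by CellTiter-Glo luminescence, medium being phenol-red-free DMEM plus 10% FBS; concentration-response parameters came from normalized, curve-fitted qHTS data.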
# HT1080 IDH1KD tx = HT-1080 IDH1 knockdown cell toxicity (counter line) | HT-1080 IDH1 knockdown viability, ATP luminescence, 48 h | Potency, µM (top dose mostly 46.1 µM), without a hit: top-dose activity, negative = toxicity, most hits filed as cytotoxic | 360,000 tested, 2% active | AID 686971;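 further: 0% = DMSO wells and -100% = cell-free medium wells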
#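 After a 2 h attachment period, IDH1KD HT-1080 cells took pin-transferred compound for 48 h at 37 °C; ATP-based luminescence after 10 min room-temperature reagent incubation reported viability.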
# * marks the source's active call; other numbers are inactive results; i = inactive; ? = inconclusive; nt = no result shown; [ ] = another dose, or the depositor's remark. The call rests on the fitted dose curve; in most records, active means well fitted curve in the direction sought with a large enough effect; inconclusive means small, poorly fitted or top-dose-only effect, or another doubt; inactive means no such curve, though single readings can be large; an effect the other way counts as inactive or inconclusive. Unless noted, on the % scale 0 is the no-effect control and ±100 the full control effect; potency means the concentration at half of the fitted maximal effect.
SMILES,TDP1 cell CPT,HT1080-NT tox,DT40 TDP1 no CPT,KB-3-1 tox,KB-V1 MDR tox,HT1080 IDH1KD tx
COc1ccc(Cc2nnc(C(=O)NCCCN3CCN(c4ccccc4F)CC3)o2)cc1OC,?,nt,?,i,i,nt
CC(C)=CC[N+]1(C)CCCCC1,-8.9%,0.9%,-15.1%,i,i,15.7%
CC1=C(C)CS(=O)N(S(=O)(=O)c2ccc(Cl)cc2)C1 (stereo unspecified),3.66µM*,?,2.31µM*,?,?,?
CCC(C)NC(=O)C1CCN(S(=O)(=O)c2ccc3c(ccn3CC)c2)CC1 (stereo unspecified),-11.5%,nt,-18.0%,i,i,nt
CCc1nnc(NC(=O)c2ccc(OCc3c(C)noc3C)c(OC)c2)s1,-2.0%,9.9%,-26.7%,i,i,4.0%
COc1ccccc1NC(=O)CSc1oc(-c2ccc(F)cc2)nc1S(=O)(=O)c1ccc(Br)cc1,20.6µM*,nt,13µM*,i,i,nt
Cc1ccc(S(=O)(=O)NNC(=O)c2ccccc2O)cc1,-26.5%,-3.4%,-16.9%,i,i,-2.2%
CN1OC[C@@H]2CN(C(=O)Nc3ccccc3)[C@H](c3ccc(N4CCCCC4)cc3)C[C@@H]21,?,5.1%,-2.4%,i,i,0.1%
O=C(NCc1ccco1)C1CCN(C(=O)c2cc3sccc3n2Cc2ccc(Cl)cc2)CC1,18.4µM*,nt,?,?,?,nt
COc1cc(NC(=O)c2cccc(Cl)c2)c(OC)cc1NC(=O)CN1CCCCC1,?,?,?,i,i,?
O=C(CCl)c1cc2c3c(c1)CC(=O)N3CCC2,1.16µM*,-14.5%,0.326µM*,i,i,?
Cc1c(-c2ccccn2)c(=O)[nH]n1-c1ccc(F)cc1,3.6%,1.2%,-13.3%,i,i,-12.1%
Cc1noc(C)c1S(=O)(=O)NCCc1csc2nc(-c3ccc(Cl)cc3)nn12,23.1µM*,nt,11.6µM*,nt,nt,nt
CC(=O)N1c2ccc(S(=O)(=O)N3CCC(C(=O)N4CCC(C)CC4)CC3)cc2CC1C (stereo unspecified),?,-0.7%,?,i,i,-3.9%
Cc1cccc(N2CCN(C(=O)CCCn3c(=O)[nH]c4ccsc4c3=O)CC2C)c1 (stereo unspecified),-13.9%,-8.8%,25.9µM*,i,?,1.3%
COc1cc2[nH]c(=O)n(CCC(=O)N3CCN(c4ccc(Cl)cc4)CC3)c(=O)c2cc1OC,-21.4%,nt,-24.8%,i,i,nt
O=C1CCC[C@@H]2C[C@@]3(C[C@@H]4CCN1[C@H]24)Nc1cc(Cl)ccc1NC3=NC1CCCCC1,?,1.3%,?,i,i,0.4%
Cc1ccc(N(CC(=O)NCCSc2nc3ccccc3s2)S(=O)(=O)c2ccccc2)c(C)c1,?,-7.3%,25.9µM*,?,8.2µM*,-20.3%
CN(C)c1ccc(-c2noc(C3CC(=O)N(c4ccc5c(c4)OCCO5)C3)n2)cc1 (stereo unspecified),4.61µM*,nt,2.91µM*,?,?,nt
O=C(NCCCN1CCOCC1)c1ccc2nc(Cc3cccc(Cl)c3)oc2c1,-20.7%,-3.2%,-22.5%,?,?,-2.1%
CCOc1ccc(NC(=S)Nc2ccc(C)c([N+](=O)[O-])c2)cc1,-4.4%,?,?,i,16.4µM*,11.4%
Cn1c(=O)cc(NCCc2ccccc2)[nH]c1=O,7.31µM*,-23.5%,10.3µM*,?,?,-26.6%
COc1ccc(-c2noc(CCCC(=O)NC3CCCC3)n2)cc1,16.4µM*,-10.5%,16.4µM*,?,?,-23.7%
Cc1cc(C)c(C)c(S(=O)(=O)NCC(=O)NCc2ccco2)c1C,5.7%,12.7%,-0.8%,i,18.4µM*,18.6%
Cc1cccc(C)c1Nc1c(-c2ccccn2)nc2ccccn12,6.51µM*,?,6.51µM*,i,?,?
SMILES,TDP1 cell CPT,HT1080-NT tox,DT40 TDP1 no CPT,KB-3-1 tox,KB-V1 MDR tox,HT1080 IDH1KD tx
C=CCOc1c(Br)cc(CNc2ccc3[nH]c(=O)[nH]c3c2)cc1OCC,?,-21.3%,?,i,i,-20.6%
Cc1cccc(Nc2nc(N)c([N+](=O)[O-])c(N3CC(C)CC(C)C3)n2)c1 (stereo unspecified),?,16.4µM*,18.4µM*,?,20.6µM*,20.6µM*
O=C1CCSc2ccc(S(=O)(=O)Nc3ccc(Cl)c(C(F)(F)F)c3)cc2N1,nt,nt,nt,i,i,nt
O=C(c1cccc(Cl)c1)N(Cc1ccco1)Cc1ccccc1Cl,?,nt,-79.7%,nt,nt,nt
O=c1oc(=S)oc2c1[C@H](c1ccc(Cl)cc1)O[C@H](C1CCCC1)C2,?,-19.5%,23.1µM*,i,i,-25.8%
CCN(CC)c1ccc(/C=N/Nc2nc3ccccc3[nH]2)c(O)c1,4.61µM*,8.2µM*,4.61µM*,?,i,6.51µM*
O=C(NC(NC(=S)Nc1ccccc1O)C(Cl)(Cl)Cl)c1ccco1 (stereo unspecified),?,-1.1%,18.4µM*,i,i,-1.5%
CCCN1CNc2c(c(=O)[nH]c(=O)n2CCc2ccc(OC)c(OC)c2)C1,4.4%,11.5%,-9.4%,nt,nt,26.0%
COc1ccc2c(CC(=O)NCCN3C(=O)S/C(=C\c4cccnc4)C3=O)coc2c1,?,4.0%,?,i,i,-7.3%
CCn1c(CNC(=O)c2ccccc2Br)nnc1SCC(=O)Nc1nncs1,-5.7%,18.5%,-12.3%,i,i,19.8%
CCOc1ccc2nc(N3CCCC(C(=O)NCCc4ccc(SC)cc4)C3)sc2c1 (stereo unspecified),-23.7%,nt,?,i,i,nt
COC(=O)c1cccc(C23CC4(C2)[C@H](CN(Cc2cccnc2)[C@@H]4c2ccccc2)C3c2ccc(C(F)(F)F)cc2)c1 (stereo partly specified),16.4µM*,2.1%,16.4µM*,?,i,-3.3%
Cc1cccc2cc(CN(Cc3ccco3)C(=O)c3ccco3)c(=O)[nH]c12,-2.8%,-4.4%,-19.4%,i,i,-0.7%
COC(=O)/C(=C(/F)Sc1cc(C)c(O)c(C)c1)C(F)(F)F,10.3µM*,3.9%[9.24 µM],7.31µM*,?,i,?
O=C(c1cc(C2CC2)on1)N1CCCC(N2CCN(c3cccc(C(F)(F)F)c3)CC2)C1 (stereo unspecified),?,-6.4%,?,i,i,-20.2%
COc1ccc(CCNC(=O)CN(c2cc(C(F)(F)F)ccc2Cl)S(C)(=O)=O)cc1,4.9%,nt,?,i,i,nt
COc1ccc(CNc2cc(NCCCO)c([N+](=O)[O-])c3nonc23)cc1,20.6µM*,-28.2%,6.51µM*,i,i,-8.2%
COc1ccc(C(=O)CSc2nc3cc(C(=O)NC4CCCC4)ccc3c(=O)n2CC2CCCO2)cc1 (stereo unspecified),?,nt,?,i,i,nt

# Bioassay records as filed in PubChem BioAssay.
